From ChEMBL document CHEMBL3988442, “University of Dundee, Small-Polar-MMV Screening Library” (2021)
Screen size: about 48,000 compounds; about 13,000 (27%) showed an effect of 50% or more. The list shows a part of the results.

The molecules below were run on Wolbachia pipientis (assay: Anti-Wolbachia Cell-Based Screen). Conditions: 5 µM.
Assay type: functional
Design: scale not given: in the data most compounds retested in dose-response had high values

SMILES | Percent Effect
Cc1cnn(CCNCC(O)COc2c(C)ccc(C)c2C)c1 (configuration not stated) | -3.427%
CCC(CC)CS(=O)(=O)NC(=O)C1CCCC1 | -11.88%
O=C(C1CCCN(C2CCOCC2)C1)N1Cc2ccccc2C1 (configuration not stated) | 98.98%
CCc1cnc(CN(C(C)=O)C2CCN(CCc3ccccc3)C2)o1 (configuration not stated) | 104.1%
CC(NC(=O)CCCOc1ccccc1Cl)c1ccncc1 (configuration not stated) | -5.122%
CC(C)N1CCc2[nH]nc(C(=O)N3CCN(C)CC3)c2C1.O=C(O)C(F)(F)F.O=C(O)C(F)(F)F.O=C(O)C(F)(F)F | -19.75%
COC(=O)[C@@H]1Cc2[nH]cnc2CN1Cc1cc2ccccc2o1 | 9.178%
Cn1ncnc1CNC1CCCc2cc(F)ccc21 (configuration not stated) | -3.531%
CCC(NC(=O)CC(F)(F)F)c1ccccc1OCC(=O)N1CCCC1 (configuration not stated) | -4.718%
COCCN1C(=O)[C@H]2CC[C@@H]1CN(c1ncccn1)C2 | -42.86%
CNC(=O)c1ccc(C(=O)N2CCCC(n3ccnc3C)C2)cn1 (configuration not stated) | 94.35%
O=C(Nc1cc(F)ccc1OCC1CCCO1)N1CCSCC1 (configuration not stated) | 95.33%
COc1ccccc1OCC(=O)n1ncc(C#N)c1N | -0.431%
COc1ccc(CCNc2cc(-c3nc(C)no3)ccn2)cc1OC | -4.716%
COCC1N(C(=O)c2ccc3c(c2)OCCCO3)[C@H]2CC[C@]1(O)CC2 (some centres not stated) | 106.3%
Cc1cc(CSCc2cc(C)on2)on1 | -0.9382%
COc1ccccc1C(=O)N1CC(=O)N(CC2CC2)CC(O)C1 (configuration not stated) | 108.3%
CCOc1cc(C(=O)N2CCCC(c3cc(C(N)=O)[nH]n3)C2)ccn1 (configuration not stated) | -0.59%
CCN(Cc1cc(F)c(OC)c(Cl)c1)Cc1noc(CC(C)C)n1 | -0.0931%
COCCO[C@@H]1CCN(C(=O)c2ccc(C)o2)[C@@H]1Cc1cccnc1.O=C(O)C(F)(F)F | 18.38%
COc1ccc(C2=CCN(C(=O)C3CCC3)CC2)cc1 | 121.8%
Cc1cnc(N2CC(C(=O)N3CCOCC3)C3(CCOCC3)C2)nc1 (configuration not stated) | -3.796%
O=C(NCCNC(=O)C1Cc2cc(F)ccc2O1)C1CCCCC1 (configuration not stated) | 14.96%
CC(CO)NS(=O)(=O)c1cccc(C(C)C)c1 (configuration not stated) | -1.865%
CC(c1nc(C2CC2)no1)N1CCN(CCn2ccccc2=O)CC1 (configuration not stated) | -4.377%
Cc1cc(SC(C)(C)C)ccc1NCC(=O)NC(N)=O | 1.645%

SMILES | Percent Effect
c1ccc(O[C@H]2COCCN(Cc3cccc4c3OCO4)C2)cc1 | -7.306%
Cc1nccc(CNC(=O)NCC(C)Oc2ccccc2F)n1 (configuration not stated) | -7.985%
Cc1ccc(CNC2CCc3nc(C(C)C)nn3C2)o1 (configuration not stated) | 110.7%
N#Cc1cccnc1NCc1cccnc1N1CCCCC1 | 16.56%
COc1ccc(CCNC(=O)NCc2cccc(C(N)=O)c2)cc1OC | 9.819%
COC[C@@]12CCO[C@@H]1CCN(Cc1ccc(C)s1)C2.O=C(O)C(F)(F)F | -10.75%
Cc1nc2c(c(=O)n1C)CN(C(=O)C1CCCN(CC(N)=O)C1)C2 (configuration not stated) | -6.994%
CN1CCN(C2CCN(Cc3noc(C(C)(C)C)n3)CC2)C1=O | 10.06%
COc1ccc(-c2cc(C3CCNCC3)ccn2)cc1.Cl | 126.8%
CCN(CC)C(=O)c1ccc(Cl)c(NC(=O)c2cnc(C)cn2)c1 | 101.4%
CCc1nc(CN2CCCC(NCc3nnc(C4CC4)n3C)C2)no1 (configuration not stated) | 109.6%
Cc1ccc(C)c(CN2CCCn3nc(CNS(C)(=O)=O)cc3C2)c1 | -10.08%
CN(C)S(=O)(=O)c1ccc(CN2CCCC2c2cccs2)o1 (configuration not stated) | 169.9%
Cc1nccn1-c1cc(CNC(=O)COCC2CC2)ccn1 | -10.58%
COc1cccc(Cn2c(=O)n(C)c(=O)c3sccc32)c1 | -18.58%
Cc1cccc(CN2CCC3(CCCN(C(=O)c4ccsc4)C3)C2=O)n1.O=C(O)C(F)(F)F (configuration not stated) | -5.258%
CC(C)c1nc(C2CCCN2CCCc2nc3ccccc3o2)no1 (configuration not stated) | 6.375%
CC(C)n1cnc2c1C(C(=O)N1CCCC1)N(CC1CC1)CC2.O=C(O)C(F)(F)F (configuration not stated) | 12.69%
CCS(=O)(=O)c1ccc(N2CCC(N)CC2)cc1 | -6.106%
CN(C)CCCNC(=O)c1ccc(Cl)cc1Cl | 119%
COCc1cc(C[C@@H]2CC[C@H](O)[C@@H](CNCC(C)C)O2)no1 | -7.367%
Cc1cnn(C2CN(Cc3ccc4c(c3)OCCO4)C2)c1 | 4.221%
Cc1ccc(CN(C)C(=O)C(C)n2cncn2)o1 (configuration not stated) | -9.156%
CNS(=O)(=O)c1ccc(CN2CCC(c3ccncc3)CC2)cc1 | -2.48%
CC(C)(CO)Nc1cc(-c2ccncc2)ncn1 | 106.2%
O=C(NCCOc1ccc2c(c1)OCO2)N1CCCC(CO)C1 (configuration not stated) | 85.49%
